Several values for one entry are separate records, joined by “and”; a condition that tells them apart may be missing. Equal values may be shown once. Inconclusive results are not listed. Where a call stands in place of a potency, no number is given. The source holds several records for some structures; these can differ, active in one and inactive in another. Activity calls are given as the source filed them. Unless noted, the call rests on the fitted dose curve; in most records, active means well fitted curve in the direction sought with a large enough effect in the repeat runs; inconclusive means weak or mixed curves; inactive means no such curve, though single readings can be large; an effect the other way counts as inactive or inconclusive.
Experiments:
[1] = qHTS assay to identify small molecule HDAC inhibitors (AID 1259364); further: potency means the concentration at half of the fitted maximal effect;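 further: wild-type HCT-116 cells with endogenous class I/II HDAC activity; nearly all actives have a fitted effect of over 45% in size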
Summary of the method: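 Relative class I and II HDAC activity is taken from the luminogenic signal in HCT-116 cells, with compound exposure 2 hr and reagent development 30 min at room temperature.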

[2] = qHTS assay to identify small molecule HDAC inhibitors - cell viability counter screen (AID 1259365); further: nearly all actives have a fitted effect of over 50% in size; further: potency means the concentration at half of the fitted maximal effect
Summary of the method: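 To flag cytotoxic hits, 1,500 wild-type HCT-116 cells per well, plated the day before, receive test compounds for 2hr at 37 C before CellTiter-Glo reagent and a luminescence read.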

[3] = qHTS assay to identify small molecule agonists of the sonic hedgehog signaling (Shh) pathway - cell viability counter screen (AID 1259366); further: nearly all actives have a fitted effect of over 50% in size; further: potency means the concentration at half of the fitted maximal effect
Summary of the method: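 Fluorescence from CellTiter-Fluor reports live cells in this counter screen. NIH/3T3-derived Gli1-Luc reporter cells receive test compounds for 24hr at 37C; reagent goes in at 23hr.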

[4] = qHTS assay to identify small molecule antagonists of the sonic hedgehog signaling (Shh) pathway - cell viability counter screen (AID 1259367); further: nearly all actives have a fitted effect of over 55% in size; further: potency means the concentration at half of the fitted maximal effect
Summary of the method: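 Using CellTiter-Fluor, viability of Gli1-Luc reporter 3T3 cells is read by fluorescence in the wells used for the Shh luciferase assay. Treatment lasts 23 hr with conditioned medium, then reagent 1 hr at 37C.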

[5] = qHTS assay to identify small molecule agonists of the sonic hedgehog signaling (Shh) pathway (AID 1259368; calls by dose curve;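 further: NIH/3T3-derived 3T3Gli1-Luc cells carrying a stable Gli1-driven firefly luciferase reporter; series mostly up to about 92 µM; nearly all actives have a fitted effect of over 15% in size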)
Summary of the method: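 Mouse fibroblast (NIH/3T3) reporter cells with stably integrated Gli1-Luc were treated 24 hr with compound; firefly luciferase luminescence served as the read-out.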

[6] = qHTS assay to identify small molecule antagonists of the sonic hedgehog signaling (Shh) pathway (AID 1259369; calls by dose curve; further: nearly all actives have a fitted effect of over 45% in size; further: potency means the concentration at half of the fitted maximal effect)
Summary of the method: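 Conditioned medium drives Shh signalling in 3T3Gli1-Luc cells; compounds in DMSO co-applied, 24hr at 37 C, then luciferase luminescence.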

[7] = target: Estrogen receptor beta (Homo sapiens) (UniProt Q92731); experiment: qHTS assay to identify small molecule agonists of the estrogen receptor beta (ER-beta) signaling pathway (AID 1259377; active means well fitted activation curve with a large enough effect in the signal ratio in the repeat runs, not every such curve was filed as active; the % refers to the signal ratio)
Chain of Estrogen receptor beta (Homo sapiens) (Q92731 whole entry, looked up): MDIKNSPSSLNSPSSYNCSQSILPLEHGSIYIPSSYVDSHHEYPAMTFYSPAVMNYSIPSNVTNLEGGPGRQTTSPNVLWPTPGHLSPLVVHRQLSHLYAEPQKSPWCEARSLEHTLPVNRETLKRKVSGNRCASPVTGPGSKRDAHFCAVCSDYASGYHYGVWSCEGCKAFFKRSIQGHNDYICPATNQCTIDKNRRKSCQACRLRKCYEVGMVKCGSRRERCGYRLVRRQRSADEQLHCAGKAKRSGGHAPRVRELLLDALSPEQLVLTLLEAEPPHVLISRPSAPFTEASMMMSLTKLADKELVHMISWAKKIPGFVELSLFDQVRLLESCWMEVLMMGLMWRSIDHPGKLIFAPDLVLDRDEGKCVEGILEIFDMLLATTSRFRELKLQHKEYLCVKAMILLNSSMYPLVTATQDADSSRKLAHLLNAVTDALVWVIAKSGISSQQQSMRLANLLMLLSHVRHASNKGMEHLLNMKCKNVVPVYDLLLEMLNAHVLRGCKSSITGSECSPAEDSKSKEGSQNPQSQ
Summary of the method: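 Screening used GripTite ER-beta-UAS-bla cells held in 2% charcoal-stripped FBS medium. After overnight (16 hr) compound incubation at 37C, beta-lactamase activity was detected with a FRET substrate by fluorescence.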

[8] = target: Estrogen receptor beta (Homo sapiens) (UniProt Q92731); experiment: qHTS assay to identify small molecule antagonists of the estrogen receptor beta (ER-beta) signaling pathway (AID 1259378; active means well fitted inhibition curve with a large enough effect in the signal ratio in the repeat runs, not every such curve was filed as active; the % refers to the signal ratio)
Summary of the method: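 Antagonist mode: compounds added to beta-lactamase reporter HEK293T ER-beta-UAS cells stimulated with E2 (1nM final), 16 hr at 37C. LiveBLAzer B/G FRET substrate, 2 hours room temperature, fluorescence read-out.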

[9] = qHTS assay to identify small molecule agonists of the androgen receptor (AR) signaling pathway in the presence of an antagonist - cell viability counter screen (AID 1259379); further: nearly all actives have a fitted effect of over 25% in size; further: potency means the concentration at half of the fitted maximal effect
Summary of the method: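 A CellTiter-Fluor read-out measured viability of MDA-kb2 reporter cells (MMTV promoter with AR and GR response elements). Treatment: nilutamide 3.0uM final with compounds at 15 concentrations, 16 hr, 37C, 0% CO2.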

[10] = qHTS assay to identify small molecule agonists of the estrogen receptor beta (ER-beta) signaling pathway - cell viability counter screen (AID 1259380); further: nearly all actives have a fitted effect of over 30% in size; further: potency means the concentration at half of the fitted maximal effect
Summary of the method: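 Cells used were ER-beta-UAS-bla HEK293T in medium with 2% charcoal-stripped FBS. They were treated for 16 hr at 37C. Viability came from CellTiter-Glo luminescence.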

[11] = qHTS assay to identify small molecule antagonists of the estrogen receptor beta (ER-beta) signaling pathway - cell viability counter screen (AID 1259382); further: nearly all actives have a fitted effect of over 55% in size; further: potency means the concentration at half of the fitted maximal effect
Summary of the method: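 Agonist-stimulated (1nM E2) ER-beta-UAS-bla HEK293T cells are incubated with library compounds for 16 hr at 37C. Cell viability is then assessed in the reporter-assay wells by adding CellTiter-Glo and reading luminescence after 30 min.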

[12] = qHTS assay to identify small molecule agonists or antagonists of the thyroid stimulating hormone receptor (TSHR) signaling pathway - wild type cell line counter screen (AID 1259384; calls by dose curve)
Summary of the method: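 Counter screen in untransfected Hek293: compounds (15-point titration, triplicate) plus phosphodiesterase inhibitor Ro20-1724 added after 18 h plating; 30 min RT. Intracellular cAMP via competitive d2/cryptate immunoassay, 1 h incubation.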

[13] = target: Thyrotropin receptor (Homo sapiens) (UniProt P16473); experiment: qHTS assay to identify small molecule antagonists of the thyroid stimulating hormone receptor (TSHR) signaling pathway (AID 1259385; calls by dose curve; further: nearly all actives have a fitted effect of over 20% in size; further: potency means the concentration at half of the fitted maximal effect)
Chain of Thyrotropin receptor (Homo sapiens) (P16473 whole entry, looked up): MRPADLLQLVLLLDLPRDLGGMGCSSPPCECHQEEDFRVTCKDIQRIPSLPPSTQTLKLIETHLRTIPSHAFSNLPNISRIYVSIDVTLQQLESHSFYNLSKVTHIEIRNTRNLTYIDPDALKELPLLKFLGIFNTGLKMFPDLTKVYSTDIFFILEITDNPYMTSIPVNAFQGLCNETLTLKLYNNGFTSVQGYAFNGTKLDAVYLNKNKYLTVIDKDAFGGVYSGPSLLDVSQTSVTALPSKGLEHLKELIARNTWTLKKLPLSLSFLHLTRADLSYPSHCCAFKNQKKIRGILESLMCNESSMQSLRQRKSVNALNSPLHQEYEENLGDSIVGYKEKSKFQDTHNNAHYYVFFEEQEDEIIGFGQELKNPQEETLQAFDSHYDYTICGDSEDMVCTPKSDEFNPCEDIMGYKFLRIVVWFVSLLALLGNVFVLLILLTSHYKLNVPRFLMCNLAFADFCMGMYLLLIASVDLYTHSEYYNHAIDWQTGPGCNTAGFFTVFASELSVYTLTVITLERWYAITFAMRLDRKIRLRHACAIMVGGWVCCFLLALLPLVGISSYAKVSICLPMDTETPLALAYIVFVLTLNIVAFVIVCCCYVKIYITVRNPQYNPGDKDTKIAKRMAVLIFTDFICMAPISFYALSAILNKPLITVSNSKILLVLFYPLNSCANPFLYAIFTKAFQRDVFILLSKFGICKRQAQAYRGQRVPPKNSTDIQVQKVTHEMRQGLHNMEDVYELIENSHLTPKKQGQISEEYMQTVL
Summary of the method: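 Antagonist mode: compound-treated TSHR-expressing HEK293 cells were stimulated with 1.5 ng/mL TSH (final) in presence of Ro20-1724 for 30 min at RT. HTRF cAMP detection after 1 h; each compound tested at 15 concentrations, triplicate.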

[14] = qHTS assay to identify small molecule agonists of the estrogen receptor alpha (ER-alpha) signaling pathway in the presence of an antagonist - cell viability counter screen (AID 1259386);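 further: cells exposed to compounds for 22 h at 37 °C before the viability read; nearly all actives have a fitted effect of over 30% in size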; further: potency means the concentration at half of the fitted maximal effect
Summary of the method: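 ICI-182,780 at 10.0nM final accompanies the compound titration (15 concentrations, 22hr, 37C) on VM7Luc4E2 cells. The CellTiter-Fluor fluorescence readout runs in the same wells as the luciferase assay.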

[15] = target: Progesterone receptor (Homo sapiens) (UniProt P06401); experiment: qHTS assay to identify small molecule agonists of the progesterone receptor (PR) signaling pathway (AID 1346784; calls by dose curve; further: nearly all actives have a fitted effect of over 30% in size)
Chain of Progesterone receptor (Homo sapiens) (P06401 whole entry, looked up): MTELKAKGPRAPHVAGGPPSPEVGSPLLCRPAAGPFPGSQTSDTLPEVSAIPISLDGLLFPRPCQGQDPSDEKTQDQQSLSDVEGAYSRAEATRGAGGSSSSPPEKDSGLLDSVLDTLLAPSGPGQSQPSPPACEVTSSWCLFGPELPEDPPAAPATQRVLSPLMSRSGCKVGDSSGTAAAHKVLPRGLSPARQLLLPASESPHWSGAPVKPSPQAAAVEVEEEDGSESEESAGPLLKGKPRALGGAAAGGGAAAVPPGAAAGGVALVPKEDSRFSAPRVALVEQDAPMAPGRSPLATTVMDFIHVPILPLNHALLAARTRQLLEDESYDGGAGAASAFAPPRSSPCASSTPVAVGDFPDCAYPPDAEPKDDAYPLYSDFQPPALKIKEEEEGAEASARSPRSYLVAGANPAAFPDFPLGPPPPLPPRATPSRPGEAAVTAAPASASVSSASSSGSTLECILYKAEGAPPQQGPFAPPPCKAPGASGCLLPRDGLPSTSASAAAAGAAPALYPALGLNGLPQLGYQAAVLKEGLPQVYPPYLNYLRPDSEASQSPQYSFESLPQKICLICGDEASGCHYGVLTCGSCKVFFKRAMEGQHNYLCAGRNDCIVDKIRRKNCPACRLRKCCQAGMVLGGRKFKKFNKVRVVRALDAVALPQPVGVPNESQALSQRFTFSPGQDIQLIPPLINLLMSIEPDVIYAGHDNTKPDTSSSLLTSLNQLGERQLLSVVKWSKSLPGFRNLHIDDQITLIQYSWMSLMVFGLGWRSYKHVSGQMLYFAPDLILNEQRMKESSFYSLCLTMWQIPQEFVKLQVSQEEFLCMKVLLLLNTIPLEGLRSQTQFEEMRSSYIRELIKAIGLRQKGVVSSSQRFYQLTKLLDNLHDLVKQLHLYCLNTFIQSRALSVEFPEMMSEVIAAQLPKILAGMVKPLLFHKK
Summary of the method: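 Seed PR-UAS-bla HEK 293T cells (2% charcoal-stripped FBS), incubate 6 hr at 37C; add compounds in DMSO, 16 hr at 37C; add LiveBLAzer B/G substrate, 2 hr RT; read fluorescence intensity.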

[16] = target: Progesterone receptor (Homo sapiens) (UniProt P06401); experiment: qHTS assay to identify small molecule antagonists of the progesterone receptor (PR) signaling pathway (AID 1346795; active means well fitted inhibition curve with a large enough effect in the signal ratio in the repeat runs, not every such curve was filed as active; the % refers to the signal ratio)
Summary of the method: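 Screening used a GripTite HEK293T line with PR-responsive UAS-beta-lactamase. Cells were challenged with compound in the presence of 1 nM R5020 final for 16 hr at 37C; B/G FRET substrate, 2 hr room temperature, fluorescence.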

[17] = qHTS assay to identify small molecule antagonists of the progesterone receptor (PR) signaling pathway - cell viability counter screen (AID 1346798); further: nearly all actives have a fitted effect of over 50% in size; further: potency means the concentration at half of the fitted maximal effect
Summary of the method: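 Measures cytotoxicity in parallel with the PR antagonist reporter read: HEK293T PR-UAS-bla cells get compound and R5020 for 16 hr, and remaining viable cells are quantified by CellTiter-Glo luminescence.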

[18] = target: Estrogen receptor (Homo sapiens) (UniProt P03372); experiment: qHTS assay to identify small molecule agonists of the estrogen receptor alpha (ER-alpha) signaling pathway in the presence of an antagonist (AID 1259383; calls by dose curve; further: top concentration of the series differs between compounds; nearly all actives have a fitted effect of over 15% in size)
Chain of Estrogen receptor (Homo sapiens) (P03372 whole entry, looked up): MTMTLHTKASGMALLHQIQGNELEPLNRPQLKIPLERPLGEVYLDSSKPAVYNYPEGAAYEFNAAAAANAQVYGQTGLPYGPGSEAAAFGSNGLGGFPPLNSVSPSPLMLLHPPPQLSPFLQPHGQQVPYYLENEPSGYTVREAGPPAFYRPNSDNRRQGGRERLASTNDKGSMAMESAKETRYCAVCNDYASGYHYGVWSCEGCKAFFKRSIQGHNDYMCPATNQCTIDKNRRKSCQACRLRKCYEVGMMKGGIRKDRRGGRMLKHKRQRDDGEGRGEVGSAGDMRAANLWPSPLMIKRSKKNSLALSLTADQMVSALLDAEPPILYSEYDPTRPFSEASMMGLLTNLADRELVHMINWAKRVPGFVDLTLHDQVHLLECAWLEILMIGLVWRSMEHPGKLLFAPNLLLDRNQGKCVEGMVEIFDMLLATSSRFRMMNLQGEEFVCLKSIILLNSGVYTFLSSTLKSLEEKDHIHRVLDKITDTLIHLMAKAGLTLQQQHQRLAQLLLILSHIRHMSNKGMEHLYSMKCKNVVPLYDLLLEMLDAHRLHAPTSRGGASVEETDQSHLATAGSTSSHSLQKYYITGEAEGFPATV
Summary of the method: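 Using VM7Luc4E2 cells seeded 24hr before treatment, antagonist ICI-182,780 (10.0nM final) was added, followed by compounds at 15 concentrations. Plates incubated 22hr; ONE-Glo luminescence quantified reporter activity.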

[19] = qHTS assay to identify small molecule phospholipidosis (PLD) inducers (AID 1259344; active means well fitted curve in the direction sought with a large enough effect; an effect the other way counts as inactive or inconclusive)
Summary of the method: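 Fluorescent phospholipid staining (LipidTOX Red) measured by automated microscopy in fixed HepG2 cells after 24 h treatment; nuclei counterstained with Hoechst 33342; amiodarone as reference inducer.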

Compound	Potency [1]	Potency [2]	Potency [3]	Potency [4]	outcome [5]	Potency [6]	outcome [7]	Potency [8]	Potency [9]	Potency [10]	Potency [11]	Potency [12]	Potency [13]	Potency [14]	Potency [15]	Potency [16]	Potency [17]	Potency [18]	outcome [19]
O=C(O)CCl	inactive	inactive	inactive	inactive	inactive	inactive	inactive	inactive	inactive	inactive	inactive	inactive	inactive	inactive	inactive	inactive	inactive		
O=C(O)c1nc(Cl)ccc1Cl	inactive	inactive	inactive	inactive	inactive	inactive			inactive	inactive	inactive	inactive	inactive	inactive	inactive	inactive	inactive	inactive	
CCOP(=S)(OCC)Oc1ccc2c(C)c(Cl)c(=O)oc2c1	inactive and 11.9 µM (active)	inactive	inactive	inactive	inactive	13.8 µM (active)	inactive		inactive	inactive	inactive	inactive	inactive	inactive	inactive				inactive
O=C(O)C(Cl)Cl	inactive	inactive	inactive	inactive	inactive	inactive			inactive	inactive	inactive	inactive	inactive	inactive	inactive	inactive	inactive	inactive	inactive
CC[n+]1ccccc1	inactive	inactive	inactive	inactive	inactive	inactive and 429 nM (active)			inactive and 24.1 µM (active)	inactive and 60.6 µM (active)	inactive	inactive	inactive	inactive and 42.9 µM (active)	inactive	inactive			
CCCCCCCCCCCCCC[P+](CCCCCC)(CCCCCC)CCCCCC	inactive	34.5 µM (active) and 69.1 µM (active) and inactive	13.7 µM (active) and 21.9 µM (active) and inactive	15.4 µM (active) and 54.9 µM (active) and inactive	inactive	1.09 µM (active) and 1.1 µM (active) and 769 nM (active)			9.73 µM (active) and 24.5 µM (active) and 2.43 µM (active)	12.2 µM (active) and 27.5 µM (active)	13.7 µM (active) and 27.5 µM (active) and inactive	inactive	68.9 µM (active) and 69.1 µM (active) and inactive	9.73 µM (active) and 21.9 µM (active) and 6.85 µM (active)	inactive	inactive	30.8 µM (active)	inactive	
COP(=O)(OC)C(O)C(Cl)(Cl)Cl (stereo not drawn)	inactive	inactive	inactive	inactive	inactive	inactive			inactive	inactive	inactive	inactive	inactive	inactive	inactive		inactive		inactive
CN(C)[C@@H]1C(=O)C(C(N)=O)=C(O)[C@@]2(O)C(=O)C3=C(O)c4c(O)cccc4[C@@](C)(O)[C@H]3[C@H](O)[C@@H]12	inactive	inactive	inactive	inactive	inactive	inactive			inactive	inactive	inactive	inactive	inactive	inactive			inactive		inactive
Nc1ccc(-c2ccc(N)cc2)cc1	inactive	inactive	inactive	inactive	inactive	inactive	inactive	inactive	inactive	inactive	inactive	inactive		inactive	inactive	inactive	inactive	inactive	
O=[N+]([O-])O	inactive	inactive	inactive	inactive	inactive	inactive			inactive	inactive	inactive	inactive	inactive	inactive	inactive	inactive	inactive		
CC(Cl)(Cl)C(=O)O	inactive	inactive	inactive	inactive	inactive	inactive	inactive	inactive	inactive	inactive	inactive	inactive	inactive	inactive	inactive	inactive	inactive	inactive	
Oc1ccccc1-c1ccccc1	inactive	inactive	inactive	inactive	inactive	inactive and 62.6 µM (active)			inactive	inactive	inactive			inactive	inactive	inactive	inactive	inactive	inactive
COCC(=O)N(c1c(C)cccc1C)C(C)C(=O)OC (stereo not drawn)	inactive	inactive	inactive	inactive	inactive	inactive	inactive	inactive	inactive	inactive	inactive	inactive	inactive	inactive	inactive	inactive	inactive	inactive	inactive

From PubChem BioAssay (Tox21)
